Assay outcomes from PubChem BioAssay.
Shiga inhibitor = blocks Shiga toxin action in Vero cells; hit rate 9.2% among 290,000; inhibition, % at 38.7 µM; Vero cells, Shiga toxin protein synthesis inhibition reporter; in the data active = inhibition mostly above about 28%, no sharp cut-off; inactive = mostly below about 43%; also: 0% is about no effect
Cycloheximide cs = counter-screen for Shiga toxin inhibitors: cycloheximide protein synthesis inhibition; max response, %; AID 2314; cell reporter, cycloheximide protein synthesis inhibition counterscreen; hit rate 12% among 300,000; in the data active = max response mostly above about 13%, no sharp cut-off; inactive = mostly below about 14%; also: read at 38.3 µM for the half of the compounds with a filed dose; 0% is about no effect
Giardia FBPA inh = Giardia lamblia aldolase inhibition | AID 2451 | A8B2U2 | purified Giardia FBPA | Potency, µM (top dose mostly 59.6 µM), without a hit: at the highest dose activity, negative = inhibition, actives largely listed as inhibitors | hit rate 0.71% among 290,000; also: potency is read from the fitted curve at half-maximal effect; % is scaled to controls: 0 for no effect and ±100 for the full control effect; nearly all actives have a fitted effect of over 55% in size
Target sequence (A8B2U2 whole entry, looked up): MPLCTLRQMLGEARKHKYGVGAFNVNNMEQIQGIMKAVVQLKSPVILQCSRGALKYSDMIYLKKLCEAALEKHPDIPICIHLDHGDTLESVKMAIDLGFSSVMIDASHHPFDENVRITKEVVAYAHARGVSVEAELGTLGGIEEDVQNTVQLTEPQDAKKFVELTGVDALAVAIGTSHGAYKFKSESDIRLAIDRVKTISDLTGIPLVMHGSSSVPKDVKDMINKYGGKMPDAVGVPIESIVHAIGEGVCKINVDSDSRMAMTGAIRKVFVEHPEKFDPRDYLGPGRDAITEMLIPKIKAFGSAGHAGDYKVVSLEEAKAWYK
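40 nM FBPA preincubated 10 min at RT with compound (up to 57.5 uM final), then substrate plus GAPDH/TPI/NAD/arsenate coupling and diaphorase/resazurin added. Fluorescence read after 20 min at RT, 525/598 nm.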
Tb PYK inh = blocks Trypanosoma brucei pyruvate kinase; Potency, µM (titrated, usually from 76.8 µM), for the others: at the top dose activity, negative = inhibition, usual class: inhibitors; hit rate 0.12% among 410,000; AID 624173; TbPYK enzyme, Kinase-Glo Plus ATP luminescence, 45 min; also: potency is read from the fitted curve at half-maximal effect; % is scaled to controls: 0 for no effect and ±100 for the full control effect; nearly all actives have a fitted effect of over 50% in size
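Assay buffer: 50 mM TEA pH 7.2, 100 mM KCl, 10 mM MgCl2, 0.05% BSA, 0.01% Tween-20. Pyruvate kinase from T. brucei plus substrate met compound, then ADP (130 uM final). Luminescence was read post 45 min RT.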
LmPK inh = LmPK (Leishmania mexicana) enzyme inhibition; Potency, µM (doses to about 57.5 µM), without a hit: top-dose activity change, negative = inhibition, actives largely listed as inhibitors; purified LmPK, Kinase-Glo ATP luminescence, 1 h; Q27686; AID 1721; hit rate 0.37% among 290,000; also: potency is read from the fitted curve at half-maximal effect; % is scaled to controls: 0 for no effect and ±100 for the full control effect
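ATP generated from ADP (0.1 mM) and PEP (0.5 mM) by 0.1 nM LmPK over 1 h at room temperature (pH 7.2 imidazole buffer) was detected by coupled luciferase luminescence. Values were normalized to uninhibited and no-enzyme wells.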
Sm TGR block = inhibitors of Schistosoma mansoni thioredoxin glutathione reductase | hit rate 3% among 360,000 | purified TGR, DTNB reduction, TNB absorbance 405 nm | Potency, µM (highest dose often 114 µM), for the others: at the highest dose activity change, negative = inhibition, actives largely listed as inhibitors | Q962Y6; also: potency is read from the fitted curve at half-maximal effect; % is scaled to controls: 0 for no effect and ±100 for the full control effect; nearly all actives have a fitted effect of over 60% in size
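Kinetic colorimetric format: TGR-catalysed, NADPH-driven DTNB reduction monitored via TNB absorbance. Enzyme dispensed at 20 nM; compound exposure 15 min at room temperature before reaction start.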
Active calls of the source: *; i = inactive; ? = inconclusive; / = not tested or not shown; + = active, no number; [ ] = remark or other dose. The entries come from a sample that favours hits as a whole. Unless noted, calls follow the shape of the dose curve; as a rule, active = well fitted curve in the direction sought with a large enough effect; inconclusive = small, poorly fitted or top-dose-only effect, or another doubt; inactive = no such curve, though single readings can be large; an effect the other way counts as inactive or inconclusive.

SMILES | Shiga inhibitor | Cycloheximide cs | Giardia FBPA inh | Tb PYK inh | LmPK inh | Sm TGR block
C/C(=N\O)c1ccc2c3ccccc3n(C)c2c1 | 105* | 46* | 2% | -1% | 5% | -18%
CCCCCC(O)(c1ccc(OCC)cc1)C(CN1CCOCC1)c1ccccc1 (centres undefined) | -3 | 0 | -3% | 3% | -2% | -13%
Cc1ccc(Nc2nnc(-c3ccccc3N)o2)cc1C | 41* | 26* | -2% | -2% | 2% | -6%
CC(=O)/C(=C/c1ccccc1)C(=O)Nc1ccccc1C | -6 | -9 | -1% | -10% | 1% | 45µM*
Cc1cc(C)c2[nH]c(C(=O)Nc3ccc4c(c3)OCO4)cc2c1 | 46 | 16* | -29% | -26% | 3% | -4%
CCc1cccc(NC(=O)c2oc3ccc4c(c3c2C)C(=O)CC(C)(C)O4)c1 | / | / | / | -1% | / | -1%
COc1ccc(C2CC(c3cccs3)=NN2S(C)(=O)=O)cc1OC (centres undefined) | 28 | -1 | 2% | 4% | 0% | /
Cc1[nH][nH]c(=O)c1C(c1c(C)[nH][nH]c1=O)c1cn(Cc2cccc3ccccc23)c2ccccc12 | -8 | -3 | ? | 3% | 1% | -10%
COC(=O)c1cc(O)cc(OC)c1C(=O)c1c(O)cc(C)cc1O | -11 | -4 | 5% | 3% | 12% | -30%
O=C(N[C@@H](Cc1ccccc1)C(=O)NC1CCCCCC1)c1ccco1 | 98* | 53* | -5% | -4% | -4% | 9%
COc1ccccc1C1(O)C(=O)Nc2ccccc21 (centres undefined) | -6 | -3 | -6% | -14% | 3% | 11%
C/C(=N\NC(=O)c1nn(C)c(C)c1Br)c1cccc(NC(=O)c2ccc(F)cc2)c1 | + | 72* | 1% | 1% | -4% | 4%
O=C(NC(=S)NCCc1ccccc1)c1ccccc1 | 45* | 18* | 7% | 2% | 2% | 18µM*
COc1ccc2nc(NC(=O)CCc3ccc(OC)c(OC)c3)sc2c1 | 30 | 30* | 4% | 5% | -1% | 1%
Cc1ccc(NC(=O)CSc2nnc(-c3cnccn3)n2Cc2ccco2)cc1 | -2 | 4 | -8% | -10% | 11% | 45µM*
O=C(CCC(=O)c1cccs1)NCc1ccc(F)cc1 | -2 | -5 | ? | -5% | 0% | -1%
Cc1c(C)n(Cc2ccccc2)c2ccc(C(=O)NCCc3ccccc3Cl)cc12 | / | / | / | 4%[15.4 µM] | / | -1%
O=C(CCc1nc2ccccc2s1)OCC(=O)c1ccccc1 | 31 | 12* | -1% | -3% | -1% | -13%
Cc1ccc2nc(N/N=C/c3ccccc3F)nc(-c3ccccc3)c2c1 | 9 | -3 | -1% | 3% | -2% | 1%
CCCOc1ccc(C(=O)CCC(=O)OCC(=O)N2CC(=O)Nc3ccccc32)cc1 | -7 | 32* | -2% | 3% | 8% | 3%
C/C(=N\NC(=O)c1ccncc1)c1ccc(N(C)C)cc1 | 7 | 14 | -9% | -2% | 6% | -3%
CCCCC/C=C\C/C=C\C/C=C\C/C=C\CCCC(=O)C(F)(F)F | 25 | 3 | -9% | / | / | /
Cc1ccc(C2NC(=O)c3c(sc4c3CCN(C)C4)N2)s1 (centres undefined) | 67* | 33* | ? | -18% | -4% | -2%
O=C(O)CCCCCN1C(=O)C(O)=C(C(=O)/C=C/c2ccccc2)C1c1ccccc1[N+](=O)[O-] (centres undefined) | 41 | 14* | -29% | -5% | 2% | -30%
COc1ccccc1N1CCN(Cc2ccc(OC)c(OC)c2OC)CC1 | -7 | -2 | -28% | / | 8% | 5%
SMILES | Shiga inhibitor | Cycloheximide cs | Giardia FBPA inh | Tb PYK inh | LmPK inh | Sm TGR block
Cc1cccc(NC(=O)c2cnc3ccccn3c2=O)c1 | 22* | 31* | 4% | 1% | -20% | -6%
CC(=O)Nc1ccc(SCC(=O)c2cc(C)n(-c3ccccc3F)c2C)cc1 | 125* | 74* | -17% | -5% | 1% | 1%
O=C(CN(C(=O)CCC(=O)Nc1ccccn1)c1ccc(F)cc1)NCc1ccco1 | 28 | -1 | 9% | -4% | 14% | 1%
C#CCNC(=O)C[C@@H]1C[C@@]2(C(=O)OC)CCCCC=C2N(CCC2=CCCCC2)C1=O | / | / | / | -1% | / | /
CC(=O)c1ccc2noc(-c3cccc(F)c3)c2c1 | 7 | 0 | 2% | -3% | -1% | ?
Cc1csc2nc(-c3cccc(NC(=O)c4c(F)cccc4F)c3)cn12 | / | / | / | 3% | / | 6%
CCN(CC)c1ccc(/C=N/NC(=O)c2ccc3nc[nH]c3c2)c(O)c1 | 16 | -3 | 17% | -4% | 0% | 10%
Cc1c(O)ccc(-c2[nH]ncc2-c2nc3ccccc3s2)c1O | -15 | 2 | 9% | 4% | 9% | -3%
Cc1ccc(-n2nc3ccc(NC(=O)c4ccco4)cc3n2)cc1 | 51* | 38* | -6% | 1% | 1% | -5%
Cc1occc1C(=O)NCc1ccccc1 | 30 | 1 | / | -2% | 1% | ?
Cc1cc(N/N=C/c2ccc(F)cc2)nc(NCc2ccccc2)n1 | 46* | 22* | 0% | 0% | -8% | -22%
CC(=O)c1ccc(N2CCN(C(=O)C3CCN(S(=O)(=O)c4cccc5nonc45)CC3)CC2)cc1 | / | / | / | 1% | / | 6%
COc1cccc(CNC(=O)Cn2cccc2C(=O)c2ccccc2C)c1 | 60 | 21* | / | -2% | 7% | 6%
COc1ccc(/C=N/NC(=O)c2ccc3c(c2)OCO3)cc1 | 102* | 27* | -4% | 1% | -1% | -9%
CC(=O)Nc1ccc(S(=O)(=O)NCc2nc(-c3ccccc3Cl)no2)cc1 | -12 | -4 | 11% | 0% | 0% | -3%
O=C(CCn1cccc1)Nc1cccc(F)c1 | 11 | -2 | 2% | -12% | 5% | 35µM*
COC(=O)C(CC(=O)c1ccc(Br)cc1)n1cccn1 (centres undefined) | -5 | -2 | 2% | -11% | -7% | 4.5µM*
